Laboratory results published in PubChem BioAssay (Tox21).
Records with an inconclusive call do not appear. A call without a number means that no potency is given here. Active and inactive are the calls of the source. Unless noted, calls follow the shape of the dose curve; as a rule, active = well fitted curve in the direction sought with a large enough effect in the repeat runs; inconclusive = weak or mixed curves; inactive = no such curve, though single readings can be large; an effect the other way counts as inactive or inconclusive.

Assays:
[1] = qHTS assay for small molecules that induce genotoxicity in human embryonic kidney cells expressing luciferase-tagged ATAD5 (AID 651632); also: nearly all actives have a fitted effect of over 15% in size
In short: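 HEK293T cells carrying a luciferase reporter tagged to ATAD5 were exposed to compound or DMSO vehicle for 16 hr at 37C, 5% CO2. Amplite was added, and after 30 min at room temperature luciferase activity was read as a marker of ATAD5 induction.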

[2] = qHTS assay for small molecule agonists of the p53 signaling pathway - cell viability (AID 651633; calls by dose curve;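 also: p53RE-bla HCT reporter cells with a stable beta-lactamase p53 reporter; series mostly up to about 83 µM; nearly all actives have a fitted effect of over 30% in size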)
In short: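 p53RE-bla cells were treated with compound for 16 hours at 37 C. Cytotoxicity was then measured as CellTiter-Glo luminescence after 30 min at room temperature.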

[3] = qHTS assay for small molecules that induce genotoxicity in human embryonic kidney cells expressing luciferase-tagged ATAD5 - cell viability (AID 651634; calls by dose curve; also: nearly all actives have a fitted effect of over 25% in size; also: potency is read from the fitted curve at half-maximal effect)
In short: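 HEK293T cells expressing luciferase-tagged ATAD5 were exposed to compound or DMSO for 15.5 hr at 37C, 5% CO2. Viability was then read as live-cell protease activity by CellTiter-Fluor fluorescence after 30 min at 37C.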

[4] = qHTS assay for small molecule disruptors of the mitochondrial membrane potential - cell viability (AID 720634; calls by dose curve;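 also: human HepG2 liver cancer cells; series mostly up to about 83 µM; nearly all actives have a fitted effect of over 20% in size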)
In short: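 HepG2 cells seeded overnight at 37 C, then exposed to compound or DMSO for 1 hr at 37 C, 5% CO2. m-MPI dye added, then CellTiter-Glo for 30 min at room temperature; viability read as ATP luminescence.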

[5] = qHTS assay to test for compound auto fluorescence at 590 nm (red) in HepG2 cells (AID 720674)
In short: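 HepG2 cells, 2,000 per well in MEM with 10% FBS, attached overnight at 37 C, then got 23 nL compound or DMSO. After 1 hr at 37 C, 5% CO2, red fluorescence was read at 540/590 nm against Rose Bengal sodium as reference.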

[6] = qHTS assay to test for compound auto fluorescence at 535 nm (green) in HepG2 cells (AID 720675)
[7] = qHTS assay to test for compound auto fluorescence at 460 nm (blue) in HEK293 cells (AID 720678)
In short: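 After cell attachment (4-5 hr, 37C), compounds were pinned onto HEK293 monolayers in 10% dialyzed FBS medium. The blue channel (405/460 nm) was read following overnight culture. Equivalency was calculated against triamterene.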

[8] = qHTS assay to test for compound auto fluorescence at 590 nm (red) in HEK293 cells (AID 720679)
In short: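 Plates of HEK293 cells (10% dialyzed FBS) are treated with 23 nL compound or DMSO vehicle after a 4-5 hr attachment period, incubated overnight at 37C, and read for red fluorescence at 540/590nm.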

[9] = qHTS assay to test for compound auto fluorescence at 535 nm (green) in HEK293 cells (AID 720680)
[10] = qHTS assay to test for compound auto fluorescence at 460 nm (blue) in HEK293 cell free culture (AID 720681)
In short: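 Compounds were added to cell-free DMEM with 10% FBS and fluorescence read directly. The blue channel used 405 nm excitation and 460 nm emission, with triamterene as the reference fluorophore.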

[11] = qHTS assay to test for compound auto fluorescence at 535 nm (green) in HEK293 cell free culture (AID 720682)
In short: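 Cell-free medium (DMEM, 10% FBS) receives compound or DMSO by pintool. Plate read directly at Ex 485/Em 535 nm. Signal converted to fluorescein equivalency.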

[12] = qHTS assay to test for compound auto fluorescence at 590 nm (red) in HepG2 cell free culture (AID 720684)
In short: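 Compound was pinned into wells holding MEM with 10% FBS and no cells, and red fluorescence was read at Ex/Em 540/590 nm. Signal is expressed as auto fluorescence equivalency relative to Rose Bengal sodium.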

[13] = qHTS assay to test for compound auto fluorescence at 460 nm (blue) in HepG2 cell free culture (AID 720685)
In short: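 Compound (23 nL) or DMSO pinned into cell-free MEM with 10% FBS; blue fluorescence read at 405/460 nm excitation/emission, expressed as auto-fluorescence equivalency to triamterene.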

[14] = qHTS assay to test for compound auto fluorescence at 535 nm (green) in HepG2 cell free culture (AID 720686)
[15] = qHTS assay to test for compound auto fluorescence at 460 nm (blue) in HepG2 cells (AID 720687)
In short: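 HepG2 cells in MEM with 10% FBS, attached overnight at 37 C, were exposed to compound or DMSO for 1 hr at 37 C, 5% CO2. Blue fluorescence was read at 405/460 nm, with triamterene as reference fluorophore.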

[16] = biological target: Glucocorticoid receptor (Homo sapiens) (UniProt P04150); experiment: qHTS assay to identify small molecule agonists of the glucocorticoid receptor (GR) signaling pathway (AID 720691; active = well fitted activation curve with a large enough effect in the signal ratio in the repeat runs, not every such curve was filed as active; the % refers to the signal ratio)
Glucocorticoid receptor (Homo sapiens), sequence (P04150 whole entry, looked up): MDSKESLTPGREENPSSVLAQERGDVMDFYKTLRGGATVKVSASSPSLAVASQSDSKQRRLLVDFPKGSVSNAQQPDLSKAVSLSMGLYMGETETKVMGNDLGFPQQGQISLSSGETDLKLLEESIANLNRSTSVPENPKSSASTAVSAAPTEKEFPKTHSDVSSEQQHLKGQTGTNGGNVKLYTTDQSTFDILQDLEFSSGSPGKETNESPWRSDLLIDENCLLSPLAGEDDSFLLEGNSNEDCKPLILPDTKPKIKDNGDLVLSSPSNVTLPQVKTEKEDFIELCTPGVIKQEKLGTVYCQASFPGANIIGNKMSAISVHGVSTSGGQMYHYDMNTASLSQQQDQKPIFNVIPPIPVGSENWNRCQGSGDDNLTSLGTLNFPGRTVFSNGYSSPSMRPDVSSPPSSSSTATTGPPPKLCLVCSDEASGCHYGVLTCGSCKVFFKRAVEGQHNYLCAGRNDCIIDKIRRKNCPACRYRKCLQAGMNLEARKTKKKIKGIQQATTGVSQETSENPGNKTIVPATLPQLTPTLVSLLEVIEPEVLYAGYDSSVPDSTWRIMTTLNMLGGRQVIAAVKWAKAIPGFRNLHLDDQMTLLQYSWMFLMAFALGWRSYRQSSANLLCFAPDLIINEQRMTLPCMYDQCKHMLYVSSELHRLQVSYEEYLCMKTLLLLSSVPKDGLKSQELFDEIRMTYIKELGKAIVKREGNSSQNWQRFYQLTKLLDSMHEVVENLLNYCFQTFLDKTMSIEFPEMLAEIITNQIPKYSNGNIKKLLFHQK
In short: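 GR-bla HeLa cells (beta-lactamase reporter under glucocorticoid response element) were plated 4 h at 37 C/5% CO2, given compounds in DMSO, and incubated 18 h at 37 C. LiveBLAzer B/G FRET substrate was added for 2 h at room temperature, then fluorescence intensity read.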

[17] = biological target: Glucocorticoid receptor (Homo sapiens) (UniProt P04150); experiment: qHTS assay to identify small molecule antagonists of the glucocorticoid receptor (GR) signaling pathway (AID 720692; active = well fitted inhibition curve with a large enough effect in the signal ratio in the repeat runs, not every such curve was filed as active; the % refers to the signal ratio; also: potency is read from the fitted curve at half-maximal effect)
In short: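 GR-bla HeLa cells (beta-lactamase reporter under glucocorticoid response element) were pre-plated 4 h at 37 C, treated with compounds plus 5 nM dexamethasone (final) for 18 h, then read by LiveBLAzer B/G FRET fluorescence after 2 h.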

[18] = qHTS assay for small molecule disruptors of the mitochondrial membrane potential (AID 720635); also: potency is read from the fitted curve at half-maximal effect
In short: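 HepG2 cells exposed to compound 1 hr at 37C, then Mito-MPS dye 30 min. Ratio read of aggregate (540/590 nm) versus monomer (490/535 nm) fluorescence.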

[19] = qHTS assay to test for compound auto fluorescence at 590 nm (red) in HEK293 cell free culture (AID 720683)
In short: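 Cell-free wells of DMEM with 10% FBS received compound, and intrinsic fluorescence was read at excitation/emission 540/590 nm. Values expressed as equivalence to Rose Bengal sodium.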

| Structure (SMILES) | Potency [1] | Potency [2] | Potency [3] | Potency [4] | outcome [5] | outcome [6] | outcome [7] | outcome [8] | outcome [9] | outcome [10] | outcome [11] | outcome [12] | outcome [13] | outcome [14] | outcome [15] | outcome [16] | Potency [17] | Potency [18] | outcome [19] |
| --- | --- | --- | --- | --- | --- | --- | --- | --- | --- | --- | --- | --- | --- | --- | --- | --- | --- | --- | --- |
| O=C(C(Cl)(Cl)Cl)C(Cl)(Cl)Cl | inactive | inactive | inactive | inactive | inactive | inactive | inactive | inactive | inactive | inactive | inactive | inactive | inactive | inactive | inactive | inactive | inactive |  |  |
| O=C(N[C@H](c1ccccc1)[C@@H]1CN2CCC1CC2)c1c(Cl)ccc(C(F)(F)F)c1Cl | inactive | inactive | inactive |  | inactive | inactive | inactive |  | inactive |  | inactive | inactive | inactive | inactive | inactive | inactive | inactive | 43.9 µM (active) | inactive |
| CC(C)N(C(=O)COc1nnc(C(F)(F)F)s1)c1ccc(F)cc1 | inactive | inactive | inactive |  | inactive | inactive | inactive | inactive | inactive | inactive | inactive | inactive | inactive | inactive | inactive | inactive | 49 µM (active) |  |  |
| CC(C)(OO)c1ccccc1 | inactive | inactive | inactive | inactive | inactive | inactive | inactive | inactive | inactive |  | inactive | inactive | inactive | inactive | inactive | inactive |  | inactive | inactive |
| Oc1ccc(Cl)c(Cl)c1Cl | inactive | inactive | inactive | inactive | inactive | inactive | inactive | inactive | inactive |  | inactive | inactive | inactive | inactive | inactive | inactive | inactive | 4.49 µM (active) | inactive |
| OCCCBr | inactive | inactive | inactive | inactive | inactive | inactive | inactive |  | inactive | inactive | inactive | inactive | inactive |  | inactive | inactive | inactive |  |  |
| c1cc2ccc3cccc4ccc(c1)c2c34 | inactive | inactive | inactive |  | inactive | inactive | inactive | inactive | inactive | inactive | inactive | inactive | inactive |  | inactive | inactive |  |  |  |
| CN(N=O)c1ccc([N+](=O)[O-])cc1 | inactive | inactive | inactive | inactive | inactive | inactive | inactive |  | inactive | inactive | inactive | inactive | inactive |  | inactive | inactive | inactive | inactive | inactive |
| COc1nn(C(=O)NS(=O)(=O)c2ccccc2OC(F)(F)F)c(=O)n1C | inactive | inactive | inactive | inactive | inactive | inactive | inactive | inactive | inactive | inactive | inactive | inactive | inactive | inactive | inactive | inactive | inactive |  | inactive |
| C/C=C/C=O | inactive | inactive | inactive |  | inactive | inactive | inactive | inactive | inactive | inactive | inactive | inactive | inactive | inactive | inactive | inactive | inactive |  | inactive |
| CCCCCCCCCCOC(=O)c1ccccc1C(=O)OCCCCCCCCCC | inactive | inactive | inactive | inactive | inactive | inactive | inactive |  | inactive | inactive | inactive | inactive | inactive | inactive | inactive | inactive |  |  | inactive |
| Nc1ccc([N+](=O)[O-])cc1[N+](=O)[O-] | inactive | inactive | 15 µM (active) | inactive | inactive | inactive | inactive | inactive | inactive |  | inactive | inactive | inactive | inactive | inactive |  |  |  | inactive |
| CCOC(=O)COc1cc(-c2nn(C)c(OC(F)F)c2Cl)c(F)cc1Cl | inactive | inactive | inactive | inactive | inactive | inactive |  | inactive | inactive | inactive | inactive | inactive | inactive |  | inactive | inactive | inactive |  | inactive |
| NC(=O)C(Cl)(Cl)Cl | inactive | inactive | inactive | inactive | inactive | inactive |  | inactive | inactive | inactive | inactive | inactive | inactive | inactive | inactive |  |  |  |  |
| O=C1NCN(c2ccccc2)C12CCN(CCCOc1ccc(F)cc1)CC2 | inactive | inactive | inactive | inactive | inactive | inactive |  |  | inactive |  | inactive | inactive | inactive | inactive | inactive | inactive |  | 3.35 µM (active) | inactive |
| CCOP(=S)(OCC)SCSCC | inactive | inactive | inactive | inactive | inactive | inactive | inactive | inactive | inactive | inactive | inactive | inactive | inactive | inactive | inactive | inactive |  |  |  |
| C[C@@H]1CC[C@H]2[C@@H](C)C(=O)O[C@@H]3O[C@@]4(C)CC[C@@H]1[C@]32OO4 | inactive | inactive | 1.06 µM (active) | inactive | inactive | inactive | inactive |  | inactive | inactive | inactive | inactive | inactive |  | inactive | inactive | inactive | inactive | inactive |
